# Data from PubChem BioAssay AID504332 (National Center for Advancing Translational Sciences (NCATS), 2011).
# Several values for one entry are separate records, joined by “and”; a condition that tells them apart may be missing. Identical values can stand only once. In all, about 350,000 compounds went through this assay and about 31,000 (8.9%) were called active. Inconclusive results (about 15%) are left out. The list comes from a sample in which actives are over-represented; it also holds similar structures and randomly drawn compounds. A number with no mark means an inactive call. Calls come from the whole dose curve; as a rule, active = well fitted inhibition curve with a large enough effect; inconclusive = small, poorly fitted or top-dose-only effect; inactive = no such curve, though single readings can be large or run the other way.
# Biological target: Histone-lysine N-methyltransferase EHMT2 (Homo sapiens) (UniProt Q96KQ7)
# Test: qHTS Assay for Inhibitors of Histone Lysine Methyltransferase G9a; note: nearly all actives have a fitted effect of over 75% in size
# Settings: G9a H3K9 monomethylation, AlphaScreen, 2 h; series mostly up to 59 µM; activity, negative = inhibition: at the top concentration
# How it was run: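 Chemiluminescent proximity detection of H3K9 monomethylation, read after 10 min bead incubation in the dark. Reaction: 20 nM G9a, 500 nM biotin-H3K9 peptide, 20 uM SAM cofactor, 2 h, room temperature, following 15 min enzyme-compound preincubation.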
# % is set by controls: 0 for no effect and ±100 for the full control effect; potency is the fitted concentration of half-maximal effect.
# Histone-lysine N-methyltransferase EHMT2 (Homo sapiens), sequence (Q96KQ7 913-1193 limits assumed): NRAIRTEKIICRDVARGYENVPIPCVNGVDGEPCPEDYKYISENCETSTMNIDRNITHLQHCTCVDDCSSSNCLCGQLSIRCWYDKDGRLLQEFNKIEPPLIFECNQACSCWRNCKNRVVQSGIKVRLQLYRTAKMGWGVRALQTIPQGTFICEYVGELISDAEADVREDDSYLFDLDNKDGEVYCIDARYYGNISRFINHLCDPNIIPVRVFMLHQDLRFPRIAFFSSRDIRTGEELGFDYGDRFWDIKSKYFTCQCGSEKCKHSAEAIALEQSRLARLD
Structure (SMILES),"activity, negative = inhibition",Potency
O=C(C[n+]1cc(Br)cc2ccccc21)c1ccc(F)cc1,,50.1 µM (active)
S=c1[nH]nc2c3c4c(sc3ncn12)CCCC4,,1.12 µM (active)
CCn1c(SC)nc(O)c(C(c2ccc(OC)c(O)c2)c2c(O)nc(SC)n(CC)c2=O)c1=O,,10 µM (active)
CCOc1ccc(S(=O)(=O)c2cn(Cc3ccccc3)c3ccc(OCC)cc3c2=O)cc1,4.03%,
COc1cc2c(cc1/C=C1/NC(=O)N(c3ccccc3)C1=O)OCO2,14.8%,
Cc1cc(C)c(CN2CCN(C(=O)Cn3ccc(NC(=O)OCc4ccccc4)nc3=O)CC2)c(C)c1,-47.4% [at 0.501 µM],
COc1ccc(C)cc1NC(=O)CCCN1C(=O)NC(C)(C)C1=O,20.4% [at 2.33 µM],
COc1ccccc1N1CCN(C(=O)c2cc(-c3ccc(Cl)c(Cl)c3)on2)CC1,10.8%,
CCOc1ccccc1NC(=O)CN1CCN(S(=O)(=O)c2ccc(Br)cc2)CC1,-10.2%,
O=C(CC1(O)C(=O)N(CN2CCOCC2)c2ccccc21)c1ccccc1 (stereo not given),8.91%,
Cc1oc2c(c1C(=O)Nc1ccc(F)c(F)c1)C1=NCCN1C=N2,6.48%,
COc1ccccc1NC(=O)CSC1=Nc2ccccc2C2=NC(CC(=O)NCc3cccs3)C(=O)N12 (stereo not given),1.33%,
C=CCc1cccc(/C=N/NC(=O)COc2ccc(-n3cnnn3)cc2)c1O,-11.3% [at 102 µM],
Cc1ccccc1OCC(=O)Nc1nnc(S(=O)(=O)N2CCCC2)s1,,2.24 µM (active)
O=C(Nc1cccc(C(F)(F)F)c1)c1cnccn1,7.12% [at 102 µM],
CCOC(=O)C1(C)NC(c2ccco2)C2C(=O)N(c3ccccc3)C(=O)C21 (stereo not given),-5.49% [at 102 µM],
CCc1cccc(NC(=O)C2CCCN(S(=O)(=O)c3ccc4[nH]c(=O)ccc4c3)C2)c1 (stereo not given),-12.2%,
CCOc1ccc(CNC(=O)C2CCN(c3nnc(-n4cccc4CNc4ccc(C)cc4)s3)CC2)cc1OC,-7.99%,
COC(=O)c1ccc(NC(=O)c2cc(S(=O)(=O)N3CCC(C)CC3)cn2C)cc1,4.49%,
O=c1c(=O)n(Cc2c(F)cccc2Cl)ccn1Cc1ccccc1,-38%,
O=C(CN1C(=O)CCC1=O)Nc1ccc(S(=O)(=O)N2CCOCC2)cc1,7.29%,
CCCS(=O)(=O)N1CCC(n2c(C(F)(F)F)nc3cccnc32)CC1,11.9%,
O=C(NCCCN1CCCC1=O)c1ccc(S(=O)(=O)Nc2ccccc2)cc1,7.97%,
CCC(CC)c1nnc(NC(=O)C2=COCCO2)s1,,39.8 µM (active)

Structure (SMILES),"activity, negative = inhibition",Potency
O=C(CNC(=O)COc1ccccc1)NCCc1ccccn1,13.5%,
COc1ccc(-c2nc(SCC(=O)N3CCCCC3C)n[nH]2)cc1 (stereo not given),2.49%,
CCn1c2ccccc2c2nnc(N3CCN(c4cc(C)ccc4C)CC3)nc21,-21.8%,
O=C(c1cccc([N+](=O)[O-])c1)N1CCN(Cc2ccccc2)CC1,16.3% [at 102 µM],
NCCCC[C@@H]1NC(=O)[C@H](CCC(=O)O)NC(=O)c2cc([N+](=O)[O-])cc(I)c2NCC[C@@H](C(N)=O)NC1=O,,14.1 µM (active)
CC(=O)Cc1nsc(NC(=O)c2csc3c2CCCC3)n1,,2.51 µM (active)
O=C(NCCCc1ccccc1)C1CCC(=O)N(CCc2ccc(Cl)cc2)C1 (stereo not given),-2.97% [at 12.7 µM],
Cc1ccccc1CN1CCN(CC(=O)NCc2ccccn2)C1=O,5.93%,
CCOc1ccc(OCc2ccc(C(=O)Nc3cccc(C)n3)o2)cc1,,44.7 µM (active)
CCn1c(=O)cc(SCC(=O)NCc2ccc3c(c2)OCO3)c2ccccc21,-1.7% [at 102 µM],
CN(C)c1ccc(N/C=C/C(=O)C(F)(F)F)cc1,,7.08 µM (active)
COc1cccc(C(=O)NCc2ccc3c(c2)CCN3C(=O)c2ccncc2)c1,6%,
Cn1c(=O)c2c(nc(NCCc3ccccc3)n2Cc2ccccc2Br)n(C)c1=O,-0.776%,
CCOc1ccc(CCNC(=O)c2cc3c(=O)n(C)c4ccccc4c3n2C)cc1,8.2%,
CCOc1cc(/C=N/NC(=O)CN2CCCCC2)ccc1O,21.9% [at 102 µM],
CCc1ccc(NC(=O)c2cc(S(=O)(=O)NC3CCCCCC3)ccc2F)cc1,13.9%,
COC(=O)C(CC(=O)Nc1cc(C)ccc1C)Nc1ccccc1OC (stereo not given),-11.9% [at 2.33 µM],
CCc1ccccc1NC(=O)N1CCC2(CC1)Oc1ccccc1C(=O)N2Cc1ccccc1F,-23.1%,
COc1ccc(Br)cc1C1CC(=O)Nc2c1c(C)nn2-c1nc(C)cc(C)n1 (stereo not given),-45.2%,
Cc1ccccc1NC(=O)C(C)OC(=O)CCC(=O)N(CC(C)C)c1c(N)n(CC(C)C)c(=O)[nH]c1=O (stereo not given),-28.5%,
COc1cc(OC)cc(C(=O)NNC(=O)CCOc2ccccc2OC)c1,10.9%,
CCOC(=O)N1CCc2c(sc3c2C(=O)NC(c2ccccc2F)N3)C1 (stereo not given),0.769%,
Cc1ccc(C)c(S(=O)(=O)n2nc(C)c(S(=O)(=O)N3CCC(C)CC3)c2C)c1,4%,
CCOC(=O)C1CCN(S(=O)(=O)c2cc(F)ccc2OC)CC1,11.3% [at 102 µM],

Structure (SMILES),"activity, negative = inhibition",Potency
CN=C1S/C(=C\c2c(OC)cc(OC)cc2OC)C(=O)N1C,-4.41% [at 102 µM],
C=CCn1c(=S)sc2c(=O)[nH]c(C)nc21,-0.441% [at 102 µM],
COc1ccc(S(=O)(=O)NCc2cccn2Cc2cccc(C)c2)cc1Cl,-4.35%,
Cc1onc(-c2ccc(F)cc2F)c1C(=O)Nc1cccc(C(F)(F)F)c1,3.49%,
O=C(Nc1cccc(Br)c1)c1ccc2snnc2c1,6.13% [at 102 µM],
COC(=O)CN1C(=O)[C@H]2[C@@H](C3CC3)N3C(=O)CN(Cc4ccc(-c5ccccc5)cc4)C(=O)[C@@]3(Cc3ccccc3)[C@H]2C1=O,-1.89% [at 102 µM],
CCCCN(C)CCCNC(=O)CN1N=C(c2ccc(OC)cc2)CCC1=O,-8.59%,
CN(C)CCOc1ccc(Cl)cc1C(C)(C)C,,8.91 µM (active)
CCCCn1cc(S(=O)(=O)c2ccc(OCC)cc2)c(=O)c2cc(OC)c(OC)cc21,-30.4%,
CN1/C(=c2/s/c(=C3/C(=O)N(c4ccccc4)NC3=Nc3ccccc3)n(C)c2=O)C(C)(C)c2ccccc21,,10 µM (active)
CN(C)c1ccc(/C=N/NC(=O)C(O)c2ccc(Br)cc2)cc1 (stereo not given),-46.3% [at 102 µM],
COc1ccc(/C(O)=C2/C(=O)C(=O)N(c3nc(C)c(C)s3)C2c2ccco2)cc1 (stereo not given),,44.7 µM (active)
Cc1cc(NC(=O)CN2CCC(O)(c3cccc(F)c3)CC2)no1,,8.91 µM (active)
Cc1ccc(N(Cc2cc(=O)[nH]c3ccccc23)C(=O)CCl)cc1,,11.2 µM (active)
CCN1C(=O)[C@H]2[C@@H](c3ccc(SC4CCCCC4)c(OC)c3)N[C@@](Cc3ccccc3)(C(=O)OC)[C@H]2C1=O,20.9% [at 2.33 µM],
COc1ccccc1CNS(=O)(=O)c1cc(Br)cc2c1N(C(C)=O)C(C)C2 (stereo not given),2.53%,
Cc1ccc(COc2ccc(/C=N/NC(=O)CN3CCCCC3)cc2)cc1,-11.8% [at 102 µM],
CC(C)N(Cc1nnc(-c2ccc(Cl)cc2)o1)C(=O)C1=COCCO1,-1.89% [at 102 µM],
Cc1ccc(S(=O)(=O)N2[C@@H](c3ccccc3F)C(C(=O)O)=CC[C@H]2c2ccc(Cl)cc2)cc1,-0.77% [at 2.33 µM],
COc1ccc(OC)c(NC(=O)CSC2=Nc3ccccc3C3=NC(CC(=O)NCCc4ccccc4)C(=O)N23)c1 (stereo not given),-2.77%,
O=c1[nH]c(=S)[nH]c2[nH]c(=S)[nH]c12,,1.58 µM (active) and 1.26 µM (active)
Cc1ccc(CCNC(=O)c2ccc(CS(=O)(=O)Cc3cccc(C)c3)o2)cc1,9.17%,
COc1ccc2oc(C(=O)N(CC(C)C)C3CCS(=O)(=O)C3)c(C)c2c1 (stereo not given),7.64% [at 0.501 µM],
CCOc1ccc(NC(=O)C(=O)NCCc2csc3nc(-c4ccccc4F)nn23)cc1,4.21%,

Structure (SMILES),"activity, negative = inhibition",Potency
CCOc1cc2[nH]c(=S)n(CCCN3CCCC3=O)c(=O)c2cc1OCC,-45.8% [at 12.7 µM],
CCC1CCCCN1Cc1c(O)ccc2c(=O)c(Oc3ccccc3Cl)c(C(F)(F)F)oc12 (stereo not given),0.282%,
Cc1ccc(S(=O)(=O)CCC(=O)OCC(=O)N(C)C2CCS(=O)(=O)C2)cc1 (stereo not given),0.624% [at 102 µM],
COc1cccc(-c2cc(C(=O)N/N=C/c3ccc(OC)c(COC(C)=O)c3)c3ccccc3n2)c1,-1.31% [at 102 µM],
Cc1cccc(NC(=S)NCCN(C2CCCCC2)C2CCCC2)c1,16.8%,
NC(=O)CC[C@@H]1NC(=O)[C@H](CO)NC(=O)c2cc([N+](=O)[O-])cc(I)c2NCC[C@@H](C(N)=O)NC1=O,,10 µM (active)
Cc1ccc(C(=O)OCC(=O)Nc2ccc(Cl)cn2)cc1S(=O)(=O)N1CCOCC1,-29% [at 102 µM],
COc1ccccc1C(=O)NN1C(=O)C2C3C=CC(O3)C2C1=O (stereo not given),,35.5 µM (active)
O=S(=O)(c1ccccc1)N1CN(Cc2ccc(F)cc2)c2nc3ccccc3nc21,-47.7% [at 102 µM],
Cc1ccccc1S(=O)(=O)N1[C@@H](c2cccc(Cl)c2)C(C(=O)O)=CC[C@H]1c1ccc(Cl)cc1,-5.32% [at 2.33 µM],
CN(CC(=O)Nc1cccc(F)c1)C(=O)CC1CCCC1,-24.7% [at 102 µM],
O=C(c1cccnc1)N(c1cc2sc(=O)oc2c2ccccc12)S(=O)(=O)c1ccccc1,,1.12 µM (active)
Cc1cccc(NC(=O)Cn2cc(S(=O)(=O)Cc3ccccc3Cl)c3ccccc32)c1,0.568%,
Cc1ccc(C)c(NC(=O)Cn2ccn(-c3ccc(F)cc3)c(=O)c2=O)c1,-3.23%,
Clc1cc(-c2ccc(/C=N/n3cnnc3)o2)ccc1Br,-7.95%,
COc1ccc(N2CCN(Cc3nc4c(c(=O)[nH]c(=O)n4C)n3Cc3ccc(Cl)cc3)CC2)cc1,-33.5%,
CN(C(=O)COC(=O)c1ccc(Br)o1)c1c(N)n(Cc2ccccc2)c(=O)[nH]c1=O,-30.9% [at 0.501 µM],
O=C(CCCC(=O)N1CCN(c2cccc(Cl)c2)CC1)c1ccccc1,53.4% [at 102 µM],
COc1cc(OC)cc(C(=O)Nc2nnc(SCC(=O)NCC3CCCO3)s2)c1 (stereo not given),3.54%,
CCCCN(C(=O)C(CCSC)N1C(=O)c2ccccc2C1=O)c1c(N)n(CCC)c(=O)[nH]c1=O (stereo not given),17.2% [at 12.7 µM],
CCN(CC(=O)Nc1ccc(NC(C)=O)cc1)C(=O)C1CC(=O)N(Cc2ccc(C)cc2)C1 (stereo not given),-0.244% [at 0.501 µM],
Cc1nc(SCC(=O)Nc2ccc(C(=O)O)cc2)n[nH]1,6.19%,
CN(CC(=O)Nc1ccccc1C(F)(F)F)C(=O)Cc1ccccc1F,,50.1 µM (active)
